# Source: PubChem BioAssay (NCATS)
# Where “and” joins values, the source holds several entries; their conditions need not be identical. Equal entries are not always repeated. Records with an inconclusive call do not appear. Calls of active or inactive are those of the source. Unless noted, calls follow the shape of the full dose curve.
# How the values were obtained:
# [1] = qHTS Assay for Lipid Storage Modulators (AID 1519); details: Drosophila S3 cells, BODIPY lipid droplet/cell ratio, laser cytometry, cells loaded with oleic acid; as to activity change, negative = inhibition: % is scaled to controls: 0 for no effect and ±100 for the full control effect
# Summary of the method: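 Cells seeded at 5,000 per well were treated with compounds over a concentration series and loaded with oleic acid (400 uM, as added). Lipid droplet fluorescence (488 nm excitation, 500-530 nm channel) was read by laser-scanning cytometry and normalized to 20 uM Triacsin C.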
# [2] = target: Alpha-galactosidase A (Homo sapiens) (UniProt P06280); test: Counterscreen for Glucocerebrosidase Inhibitors: qHTS Assay for Human alpha-Galactosidase at pH 4.5 (AID 992; active = well fitted curve in the direction sought with a large enough effect; an effect the other way counts as inactive or inconclusive; also: 0% is about no effect); details: purified enzyme, fluorogenic substrate; series mostly up to 76.9 µM
# Summary of the method: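 Quantitative HTS: compounds tested from 0.7 nM up to 77 uM against 2 nM enzyme with 80 uM 4-MU alpha-D-galactopyranoside. The 20 min room-temperature reaction is stopped with 1M NaOH/1M glycine, pH 10.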
# [3] = target: alpha-glucosidase (Oryza sativa, rice) (UniProt Q653V4); test: Counterscreen for Glucocerebrosidase Inhibitors: qHTS Assay for Rice alpha-Glucosidase at pH 5.0 (AID 997; active = well fitted curve in the direction sought with a large enough effect; an effect the other way counts as inactive or inconclusive;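 also: 0% = full activity with enzyme and -100% = basal without enzyme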); details: rice alpha-glucosidase enzyme activity; series mostly up to 76.9 µM
# Summary of the method: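 Rice alpha-glucosidase (4 nM final) with 400 uM 4-methylumbelliferyl-alpha-D-glucopyranoside in citrate buffer pH 5.0, 20 min at room temperature, stopped at pH 10; fluorescence 365/440 nm, compounds 0.7 nM–77 uM, AC50 from Hill fits.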
# [4] = Validation of Assay for Modulators of Lamin A Splicing (AID 1459; active = well fitted curve in the direction sought with a large enough effect in the signal ratio; the % refers to the signal ratio;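 also: cells exposed to compound for two days before reading; 0% is about no effect; ratio rise marks activators and ratio drop marks inhibitors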); details: Lamin A splicing dual RFP/GFP fluorescence reporter; series mostly up to 9.22 µM
# Summary of the method: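 S3 HeLa stably expressing lamin A-EGFP splicing minigene and DsRed2, 600 cells/well in Opti-MEM with 2% FBS, treated 48 h at 37C; laser-scanning cytometry gives GFP/RFP total intensity ratio; ancitabine positive control, 0.5% DMSO vehicle.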
# [5] = Cell Viability - LYMP2-022 (AID 987; active = well fitted curve in the direction sought with a large enough effect; an effect the other way counts as inactive or inconclusive;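 also: cells exposed to compound for 24 hr; 0% = DMSO alone and full effect = tetraoctylammonium bromide at 92 µM; nearly all actives have a fitted effect of over 55% in size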); details: LYMP2-022 lymphoblastoid cell viability; series mostly up to 92.2 µM
# Summary of the method: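 LYMP2-022 lymphoblastoid cells (2500/well, complete medium) were treated with compounds for 24 hours at 37 C; intracellular ATP was then read by CellTiter-Glo luminescence after 30 min at room temperature. AC50 values were derived from Hill-equation fits.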
# [6] = Cell Viability - LYMP1-002 - Assay at 24 hr (AID 993; active = well fitted curve in the direction sought with a large enough effect; an effect the other way counts as inactive or inconclusive; also: % is scaled to controls: 0 for no effect and ±100 for the full control effect); details: LYMP1-002 lymphoblastoid cells viability; series mostly up to 92.2 µM
# Summary of the method: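 Human lymphoblastoid LYMP1-002 cells (2500/well) treated 24 h at 37 °C; viability as intracellular ATP by CellTiter-Glo luminescence. Tetraoctylammonium bromide as positive control; AC50 from Hill-equation fits of qHTS concentration-response.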
# [7] = Cell Viability - LYMP1-002 - Assay at 40 hr (AID 994; active = well fitted curve in the direction sought with a large enough effect; an effect the other way counts as inactive or inconclusive;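 also: 0% = DMSO only and full inhibition = 92 µM tetraoctylammonium bromide; nearly all actives have a fitted effect of over 60% in size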); details: LYMP1-002 lymphoblastoid cell viability; series mostly up to 92.2 µM
# Summary of the method: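 LYMP1-002 human lymphoblastoid cells (2500/well, complete medium) were treated with compounds for 40 hr at 37 C. Intracellular ATP was measured by CellTiter-Glo luminescence, and AC50 values came from Hill-equation fits of concentration-response data; tetraoctylammonium bromide was the positive control.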
# [8] = measured here: cell count channel max response
# [9] = measured here: lipid channel max response
# Alpha-galactosidase A (Homo sapiens), sequence (P06280 whole entry, looked up): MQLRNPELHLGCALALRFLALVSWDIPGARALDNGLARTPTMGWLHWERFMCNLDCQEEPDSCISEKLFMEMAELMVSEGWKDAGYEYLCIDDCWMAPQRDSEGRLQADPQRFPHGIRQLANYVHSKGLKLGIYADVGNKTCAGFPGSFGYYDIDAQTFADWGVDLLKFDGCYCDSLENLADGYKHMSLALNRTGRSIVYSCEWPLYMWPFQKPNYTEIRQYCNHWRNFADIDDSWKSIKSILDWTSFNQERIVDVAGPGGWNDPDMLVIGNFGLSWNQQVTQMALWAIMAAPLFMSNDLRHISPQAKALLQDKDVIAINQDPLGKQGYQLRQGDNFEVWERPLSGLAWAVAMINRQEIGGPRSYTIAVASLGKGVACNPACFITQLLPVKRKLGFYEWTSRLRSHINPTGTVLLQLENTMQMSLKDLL
compound,measurement,setting,value
N=C(N=C(N)N)N1CCOCC1,"activity change, negative = inhibition",[1]; at 25.7 µM (top of the series),-1.12% (inactive)
same,max response,[1]; [8],14.2%
same,max response,[1]; [9],12.8%
CN1C(C(=O)Nc2ccccn2)=C(O)c2sccc2S1(=O)=O,"activity change, negative = inhibition",[1]; at 25.7 µM (top of the series),-0.44% (inactive)
same,max response,[1]; [8],-5.92%
same,max response,[1]; [9],-4.62%
O=c1oc2cc(O)ccc2s1,"activity change, negative = inhibition",[1]; at 57.5 µM (top of the series),5.97% (inactive)
same,max response,[1]; [8],14.5%
same,max response,[1]; [9],23.2%
C[C@H](Cc1ccc(O)c(O)c1)[C@@H](C)Cc1ccc(O)c(O)c1,outcome,[2],inactive
same,outcome,[3],inactive
same,outcome,[4],inactive
O=C(CCc1ccc(O)cc1)c1c(O)cc(O)cc1O,outcome,[2],inactive
same,outcome,[3],inactive
same,outcome,[4],inactive
same,"activity change, negative = inhibition",[1]; at 57.5 µM (top of the series),10.4% (inactive)
same,max response,[1]; [8],5.8%
same,max response,[1]; [9],18.1%
O=C1c2c(O)cc(O)cc2OC(c2ccc(O)c(O)c2)C1O (stereo unspecified),outcome,[4],inactive
same,"activity change, negative = inhibition",[1]; at 57.5 µM (top of the series),0.956% (inactive)
same,max response,[1]; [8],37.7%
same,max response,[1]; [9],36.5%
CN(C)CCc1c[nH]c2ccc(Cn3cncn3)cc12,"activity change, negative = inhibition",[1]; at 57.5 µM (top of the series),3.43% (inactive)
same,max response,[1]; [8],14.1%
same,max response,[1]; [9],22%
Cc1cccc(C#Cc2ccccc2)n1,outcome,[2],inactive
same,outcome,[3],inactive
same,outcome,[4],inactive
same,"activity change, negative = inhibition",[1]; at 57.5 µM (top of the series),0.257% (inactive)
same,max response,[1]; [8],-2.56%
same,max response,[1]; [9],-2.47%
CC1(C)NC(=O)N(c2ccc([N+](=O)[O-])c(C(F)(F)F)c2)C1=O,outcome,[2],inactive
same,outcome,[3],inactive
same,outcome,[4],inactive
same,"activity change, negative = inhibition",[1]; at 57.5 µM (top of the series),-13.9% (inactive) and -13.7% (inactive)
same,max response,[1]; [8],-10.4% and -26.6%
same,max response,[1]; [9],-19.8% and -35.1%
Cc1cc(O)c2c(c1)C(=O)c1cc(O)cc(O)c1C2=O,Potency,[5],inactive
same,outcome,[2],inactive
same,Potency,[6],inactive
same,Potency,[7],inactive
same,outcome,[3],inactive
same,outcome,[4],inactive
same,"activity change, negative = inhibition",[1]; at 57.5 µM (top of the series),-0.138% (inactive) and 5.28% (inactive)
same,max response,[1]; [8],55.1% and -15.9%
same,max response,[1]; [9],55.2% and -8.66%
CC1(C)C(=O)N(CCN2CCC(C(=O)c3ccc(F)cc3)CC2)c2ccccc21,outcome,[2],inactive
same,outcome,[3],inactive
same,outcome,[4],inactive
CCN(CCO)CCCC(C)Nc1ccnc2cc(Cl)ccc12 (stereo unspecified),"activity change, negative = inhibition",[1]; at 57.5 µM (top of the series),5.88% (inactive)
same,max response,[1]; [8],13.5%
same,max response,[1]; [9],23.6%
Oc1ccc(OCc2ccccc2)cc1,"activity change, negative = inhibition",[1]; at 25.7 µM (top of the series),-0.0547% (inactive)
same,max response,[1]; [8],-20%
same,max response,[1]; [9],-20.9%
O=c1c(O)c(-c2cc(O)c(O)c(O)c2)oc2cc(O)cc(O)c12,outcome,[2],inactive
same,outcome,[3],inactive
same,outcome,[4],inactive
same,"activity change, negative = inhibition",[1]; at 25.7 µM (top of the series),2.34% (inactive)
same,"activity change, negative = inhibition",[1]; at 57.5 µM (top of the series),14.6% (inactive) and -3.22% (inactive)
same,max response,[1]; [8],-7.21% and 17.3% and -40.9%
same,max response,[1]; [9],-2.79% and 29.1% and -42.9%
O=C(c1ccccc1)c1ccc2n1CCC2C(=O)O (stereo unspecified),"activity change, negative = inhibition",[1]; at 57.5 µM (top of the series),6.17% (inactive)
same,max response,[1]; [8],4.19%
same,max response,[1]; [9],13.3%
Nc1nc(OCc2ccccc2)c2[nH]cnc2n1,outcome,[2],inactive
same,outcome,[3],inactive
same,outcome,[4],inactive
Cc1cc(=O)oc2cc(O)ccc12,"activity change, negative = inhibition",[1]; at 25.7 µM (top of the series),0.949% (inactive)
same,max response,[1]; [8],-7.84%
same,max response,[1]; [9],-11.2%
CCOc1cc(CC(=O)N[C@@H](CC(C)C)c2ccccc2N2CCCCC2)ccc1C(=O)O,"activity change, negative = inhibition",[1]; at 25.7 µM (top of the series),0.216% (inactive)
same,max response,[1]; [8],-5.3%
same,max response,[1]; [9],-9.52%
CC(=O)N1CCN(c2ccc(OC[C@H]3CO[C@](Cn4ccnc4)(c4ccc(Cl)cc4Cl)O3)cc2)CC1,outcome,[2],inactive
same,outcome,[3],inactive
same,outcome,[4],inactive
CC1Cc2ccccc2N1NC(=O)c1ccc(Cl)c(S(N)(=O)=O)c1 (stereo unspecified),"activity change, negative = inhibition",[1]; at 57.5 µM (top of the series),7.15% (inactive)
same,max response,[1]; [8],9.62%
same,max response,[1]; [9],23.5%
O=C(NCC1CCCCN1)c1cc(OCC(F)(F)F)ccc1OCC(F)(F)F (stereo unspecified),outcome,[4],inactive
O=C(NC(Cc1cc(=O)[nH]c2ccccc12)C(=O)O)c1ccc(Cl)cc1 (stereo unspecified),"activity change, negative = inhibition",[1]; at 57.5 µM (top of the series),11.1% (inactive)
same,max response,[1]; [8],17.3%
same,max response,[1]; [9],35%
C[C@@H](N)C1CCC(C(=O)Nc2ccncc2)CC1 (stereo partly specified),outcome,[4],inactive
same,"activity change, negative = inhibition",[1]; at 57.5 µM (top of the series),2.12% (inactive)
same,max response,[1]; [8],-4.26%
same,max response,[1]; [9],-0.634%
S=c1nc[nH]c2nc[nH]c12,"activity change, negative = inhibition",[1]; at 57.5 µM (top of the series),2.17% (inactive)
same,max response,[1]; [8],9.84%
same,max response,[1]; [9],14.8%
CCC1=C(C)CN(C(=O)NCCc2ccc(S(=O)(=O)NC(=O)NC3CCC(C)CC3)cc2)C1=O (stereo unspecified),"activity change, negative = inhibition",[1]; at 25.7 µM (top of the series),-0.769% (inactive)
same,max response,[1]; [8],-5.01%
same,max response,[1]; [9],-5.89%
OC(CN1CCN(c2cccc(Cl)c2)CC1)C(c1ccccc1)c1ccccc1 (stereo unspecified),outcome,[4],inactive
COc1cc2nc(N3CCN(C(=O)C4CCCO4)CC3)nc(N)c2cc1OC (stereo unspecified),outcome,[4],inactive
same,"activity change, negative = inhibition",[1]; at 57.5 µM (top of the series),0.288% (inactive)
same,max response,[1]; [8],-1.5%
same,max response,[1]; [9],-3.7%
O=C1c2ccccc2-c2n[nH]c3cccc1c23,outcome,[2],inactive
same,outcome,[3],inactive
same,outcome,[4],inactive
same,"activity change, negative = inhibition",[1]; at 57.5 µM (top of the series),2.36% (inactive)
same,max response,[1]; [8],-6.85%
same,max response,[1]; [9],-4.08%
CCCCc1ccc2nc(NC(=O)OC)[nH]c2c1,"activity change, negative = inhibition",[1]; at 25.7 µM (top of the series),1.84% (inactive)
same,max response,[1]; [8],-4.18%
same,max response,[1]; [9],-2.48%
Cc1cc2c(s1)Nc1ccccc1N=C2N1CCN(C)CC1,"activity change, negative = inhibition",[1]; at 57.5 µM (top of the series),13.5% (inactive)
same,max response,[1]; [8],-2.56%
same,max response,[1]; [9],9.09%
Cc1nc2n(c(=O)c1CCN1CCC(c3noc4cc(F)ccc34)CC1)CCCC2,outcome,[2],inactive
same,outcome,[3],inactive
same,outcome,[4],inactive
same,"activity change, negative = inhibition",[1]; at 25.7 µM (top of the series),-3.92% (inactive)
same,"activity change, negative = inhibition",[1]; at 57.5 µM (top of the series),0.755% (inactive)
same,max response,[1]; [8],-8.38% and -35%
same,max response,[1]; [9],-11.2% and -35%
CCCOc1ccc2nc(NC(=O)OC)[nH]c2c1,"activity change, negative = inhibition",[1]; at 57.5 µM (top of the series),5.26% (inactive)
same,max response,[1]; [8],3.19%
same,max response,[1]; [9],11.6%
CN(C)CCCC1(c2ccc(F)cc2)OCc2cc(C#N)ccc21 (stereo unspecified),outcome,[4],inactive
same,"activity change, negative = inhibition",[1]; at 57.5 µM (top of the series),0.497% (inactive)
same,max response,[1]; [8],-10.6%
same,max response,[1]; [9],-12.9%
Cc1ccc(S(=O)(=O)NC(=O)NN2CC3CCCC3C2)cc1 (stereo unspecified),"activity change, negative = inhibition",[1]; at 57.5 µM (top of the series),1.76% (inactive) and 2.62% (inactive)
same,max response,[1]; [8],7.98% and 20.6%
same,max response,[1]; [9],13.4% and 23.5%
CC(=O)O[C@H]1C(=O)[C@@]2(C)C([C@H](OC(=O)c3ccccc3)[C@]3(O)C[C@H](OC(=O)[C@H](O)[C@@H](NC(=O)c4ccccc4)c4ccccc4)C(C)=C1C3(C)C)[C@]1(OC(C)=O)CO[C@@H]1C[C@@H]2O (stereo partly specified),"activity change, negative = inhibition",[1]; at 57.5 µM (top of the series),-1.06% (inactive)
same,max response,[1]; [8],-13.9%
same,max response,[1]; [9],-15.5%
